Results published in PubChem BioAssay.
For some of these results: Results with a measured potency or affinity are listed apart. The source made the active and inactive calls. Unless noted, how the calls were made is not given here.

Key:
[1] = antimalarial activity against Dd2 strain (AID 2302;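 active means growth inhibition above 50% at the single 2 µM test dose, taken to imply half-maximal potency below 2 µM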;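 further: 0% = DMSO untreated growth and 100% = chloroquine plus artemisinin killed control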); settings: P. falciparum Dd2 in RBCs, LDH growth readout, 72 h; at 2 µM; hits give high values
[2] = HepG2 cytotoxicity, primary screen, cytotoxicity control for P. falciparum antimalarial project, cell-based, ATP luminescence (AID 2303;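 active means inhibition above 50%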;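 further: 0% = DMSO wells and 100% = digitonin-killed cells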); settings: HepG2 viability, 24-48 h, at 10 µM, hits give high values
[3] = target: L-lactate dehydrogenase (Plasmodium falciparum (isolate CDC / Honduras)) (UniProt Q27743); experiment: PfLDH activity inhibition – cell lysate, 3D7 strain, counter-screen for P. falciparum growth inhibition project (AID 2304);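 further: 0% = vehicle and 100% = reference inhibitor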; settings: P. falciparum 3D7 crude extract, LDH APAD/NBT absorbance; at 2 µM; hits give high values
[4] = inhibition of 3D7 malaria parasite growth – strain 3D7 (AID 2306);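 further: 0% = DMSO wells and 100% = chloroquine plus artemisinin control wells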; settings: P. falciparum 3D7 erythrocytic growth, LDH absorbance, 72 h; at 2 µM; hits give high values
[5] = target: Calcium-dependent protein kinase 1 (Plasmodium falciparum (isolate 3D7)) (UniProt P62344); experiment: PfCDPK1 kinase inhibitors, biochemical, TCAMS library (AID 1159585; cut-off not given, nearly all actives have IC50 up to about 0.98 µM;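 further: inhibitors leave more ATP so luminescence rises with inhibition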); settings: recombinant PfCDPK1, Kinase-Glo ATP depletion luminescence
[6] = target: Plasmodium falciparum protein kinase 6 (PK6, PF3D7_1337100) (UniProt Q8IDW1); experiment: PfPK6 kinase inhibitors, biochemical, TCAMS library (AID 1159586); settings: recombinant PfPK6, Kinase-Glo ATP depletion luminescence
[7] = target: Protein kinase 7 (PK7), Plasmodium falciparum 3D7 (PF3D7_0213400) (UniProt Q7YTF7); experiment: inhibition of Plasmodium PK7 catalytic activity – biochemical, TCAMS antimalarial set, Kinase-Glo luminescence (AID 1159587); settings: recombinant PfPK7, Kinase-Glo ATP depletion luminescence
[8] = target: Calcium-dependent protein kinase 4 (Plasmodium falciparum (isolate 3D7)) (UniProt Q8IBS5); experiment: PfCDPK4 kinase inhibitors, biochemical, TCAMS library (AID 1159588; cut-off not given, nearly all actives have IC50 up to about 0.91 µM); settings: recombinant PfCDPK4, Kinase-Glo ATP depletion luminescence
Sequence of Calcium-dependent protein kinase 4 (Plasmodium falciparum (isolate 3D7)) (Q8IBS5 whole entry, looked up): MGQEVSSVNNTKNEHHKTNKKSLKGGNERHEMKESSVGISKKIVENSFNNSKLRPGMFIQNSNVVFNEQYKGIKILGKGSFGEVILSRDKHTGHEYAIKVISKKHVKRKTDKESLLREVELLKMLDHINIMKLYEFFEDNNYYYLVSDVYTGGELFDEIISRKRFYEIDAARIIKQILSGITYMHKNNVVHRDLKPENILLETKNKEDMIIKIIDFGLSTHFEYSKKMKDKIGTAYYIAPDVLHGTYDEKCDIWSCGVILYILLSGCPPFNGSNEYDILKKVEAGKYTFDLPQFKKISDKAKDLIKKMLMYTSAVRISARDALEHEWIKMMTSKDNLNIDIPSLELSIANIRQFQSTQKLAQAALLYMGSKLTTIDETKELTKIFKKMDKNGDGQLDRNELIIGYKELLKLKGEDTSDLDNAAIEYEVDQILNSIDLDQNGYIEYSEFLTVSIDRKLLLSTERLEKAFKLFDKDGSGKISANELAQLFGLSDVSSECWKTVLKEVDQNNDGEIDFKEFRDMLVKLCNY

Sequence of Calcium-dependent protein kinase 1 (Plasmodium falciparum (isolate 3D7)) (P62344 whole entry, looked up): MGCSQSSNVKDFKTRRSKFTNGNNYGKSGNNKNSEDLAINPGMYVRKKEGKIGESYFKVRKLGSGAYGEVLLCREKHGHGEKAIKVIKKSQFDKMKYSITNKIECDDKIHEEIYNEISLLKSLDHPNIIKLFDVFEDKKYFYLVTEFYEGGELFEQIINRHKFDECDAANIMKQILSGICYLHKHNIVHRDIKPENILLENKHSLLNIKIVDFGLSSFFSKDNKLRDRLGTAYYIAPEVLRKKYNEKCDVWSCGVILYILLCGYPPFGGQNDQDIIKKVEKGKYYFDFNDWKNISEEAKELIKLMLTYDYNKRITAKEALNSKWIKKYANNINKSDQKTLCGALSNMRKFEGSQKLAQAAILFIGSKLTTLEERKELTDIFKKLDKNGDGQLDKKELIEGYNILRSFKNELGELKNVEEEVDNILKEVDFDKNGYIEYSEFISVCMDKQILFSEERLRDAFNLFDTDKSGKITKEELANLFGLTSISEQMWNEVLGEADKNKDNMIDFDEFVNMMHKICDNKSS
Sequence of Plasmodium falciparum protein kinase 6 (PK6, PF3D7_1337100) (Q8IDW1 1-305): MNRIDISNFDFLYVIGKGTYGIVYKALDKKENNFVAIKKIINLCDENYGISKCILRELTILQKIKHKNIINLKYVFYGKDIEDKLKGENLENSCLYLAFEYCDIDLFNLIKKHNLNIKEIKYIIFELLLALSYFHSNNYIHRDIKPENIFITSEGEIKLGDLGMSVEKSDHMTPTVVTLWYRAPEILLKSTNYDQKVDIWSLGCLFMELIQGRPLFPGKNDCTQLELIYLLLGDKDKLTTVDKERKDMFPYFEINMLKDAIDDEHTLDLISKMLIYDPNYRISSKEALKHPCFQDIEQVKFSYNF
Sequence of Protein kinase 7 (PK7), Plasmodium falciparum 3D7 (PF3D7_0213400) (Q7YTF7 1-343): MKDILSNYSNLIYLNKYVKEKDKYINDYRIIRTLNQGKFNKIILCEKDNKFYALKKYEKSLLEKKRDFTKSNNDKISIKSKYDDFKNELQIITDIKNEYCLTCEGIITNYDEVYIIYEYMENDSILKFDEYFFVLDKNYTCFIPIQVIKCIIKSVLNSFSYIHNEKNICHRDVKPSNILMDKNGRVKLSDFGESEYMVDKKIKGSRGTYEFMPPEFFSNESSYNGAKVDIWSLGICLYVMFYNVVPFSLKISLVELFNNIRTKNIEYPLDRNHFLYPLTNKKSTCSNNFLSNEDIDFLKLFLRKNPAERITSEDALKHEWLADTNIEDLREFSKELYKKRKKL
Sequence of L-lactate dehydrogenase (Plasmodium falciparum (isolate CDC / Honduras)) (Q27743 whole entry, looked up): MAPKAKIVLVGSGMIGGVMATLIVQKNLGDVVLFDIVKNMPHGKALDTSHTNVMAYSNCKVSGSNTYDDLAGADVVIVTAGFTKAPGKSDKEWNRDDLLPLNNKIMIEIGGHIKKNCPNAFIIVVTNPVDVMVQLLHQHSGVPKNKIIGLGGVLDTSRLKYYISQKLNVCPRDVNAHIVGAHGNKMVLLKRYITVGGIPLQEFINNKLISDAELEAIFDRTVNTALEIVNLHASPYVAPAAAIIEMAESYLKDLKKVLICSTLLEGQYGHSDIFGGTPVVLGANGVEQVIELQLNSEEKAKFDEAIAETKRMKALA

CC(O)C1CCCCN1C(=O)c1cccc(-c2ccc(-c3nc4ccc(C(F)(F)F)cc4[nH]3)cc2)c1 (stereo not given)
inactive: inhibition [2] 33% | inhibition [3] 0% | outcome [5] | outcome [6] | outcome [7] | outcome [8]
active: growth inhibition [1] 100% | growth inhibition [4] 101%

Cc1ccccc1C1CCN(C2CCC(NC(=O)/C=C/c3ccc(F)cc3)CC2)CC1 (stereo not given)
inactive: growth inhibition [1] 30% | inhibition [3] -2% | outcome [5] | outcome [6] | outcome [7] | outcome [8]
active: inhibition [2] 61% | growth inhibition [4] 87%

Cc1cccc2[nH]c(-c3ccc(-c4ccc(CNCCNC(=O)c5ccnn5C)cc4)cc3)nc12
active: growth inhibition [1] 98% | growth inhibition [4] 102%
inactive: inhibition [2] 29% | inhibition [3] -2% | outcome [5] | outcome [6] | outcome [7] | outcome [8]

O=C(NCc1ccccc1)C1Cc2c([nH]c3ccc(Br)cc23)C2(CCN(Cc3ccccc3)CC2)N1 (stereo not given)
inactive: inhibition [2] 15% | inhibition [3] 1% | outcome [5] | outcome [6] | outcome [7] | outcome [8]
active: growth inhibition [1] 70% | growth inhibition [4] 98%

Oc1ccc(C2CNCCc3c2cc(O)c(OCc2ccccc2)c3Cl)cc1 (stereo not given)
inactive: growth inhibition [1] 8% | inhibition [2] 14% | inhibition [3] 5% | outcome [5] | outcome [6] | outcome [7] | outcome [8]
active: growth inhibition [4] 98%

Cc1nc2ccc3ccc(CNc4ccc(C(=O)N[C@@H](CCC(=O)O)C(=O)N[C@@H](Cc5cccs5)C(=O)O)c(F)c4)cc3c2c(=O)[nH]1
active: growth inhibition [1] 96% | growth inhibition [4] 97%
inactive: inhibition [2] 43% | inhibition [3] 4% | outcome [5] | outcome [6] | outcome [7] | outcome [8]

C=C[C@]1(C)C[C@@H](OC(=O)CNC[C@@H](O)CN2C[C@H](c3ccnc4ccc(OC)nc34)OC2=O)[C@]2(C)[C@H](C)CC[C@]3(CCC(=O)[C@H]32)[C@@H](C)[C@@H]1O
inactive: inhibition [2] 0% | inhibition [3] -3% | outcome [5] | outcome [6] | outcome [7] | outcome [8]
active: growth inhibition [1] 82% | growth inhibition [4] 89%

CCCNCc1ccc(-c2ccc(CN(CCOC)C(=O)c3nn(-c4ccccc4)nc3C)cc2)nc1
inactive: inhibition [2] 18% | inhibition [3] 3% | outcome [5] | outcome [6] | outcome [7] | outcome [8]
active: growth inhibition [1] 71% | growth inhibition [4] 99%

Cc1ccc(Oc2cnn(C)c(=O)c2Nc2cccc(C(=O)NCCc3ccccn3)c2)c(C)c1
active: growth inhibition [1] 94% | growth inhibition [4] 94%
inactive: inhibition [2] 0% | inhibition [3] -4% | outcome [5] | outcome [6] | outcome [7] | outcome [8]

c1ccc2cc3c(NCCN4CCOCC4)ccnc3cc2c1
inactive: inhibition [2] -1% | inhibition [3] -1% | outcome [5] | outcome [6] | outcome [7] | outcome [8]
active: growth inhibition [1] 98% | growth inhibition [4] 99%

CN(C)C(=O)CC(=O)NCc1c(Cl)cccc1Cl
inactive: growth inhibition [1] 2% | inhibition [2] 2% | inhibition [3] -4% | outcome [5] | outcome [6] | outcome [7] | outcome [8]
active: growth inhibition [4] 95%

COc1cc(Cc2cnc(N)nc2N)cc(OC(C)C)c1OC
active: growth inhibition [4] 91%
inactive: growth inhibition [1] 15% | inhibition [2] 10% | inhibition [3] 0% | outcome [5] | outcome [6] | outcome [7] | outcome [8]

N#Cc1cccc(NC(=O)NC2CCN(CCCCCNC(=O)[C@@H]3C[C@H]3c3ccc(Cl)c(Cl)c3)CC2)c1
active: growth inhibition [4] 102%
inactive: growth inhibition [1] -2% | inhibition [2] 36% | inhibition [3] 3% | outcome [5] | outcome [6] | outcome [7] | outcome [8]

Cc1ccc(CNC(=O)[C@H](Cc2ccccc2)Nc2cc(C)nc(NCCc3ccc(F)cc3)n2)cc1
inactive: growth inhibition [1] 22% | inhibition [2] 10% | inhibition [3] -3% | outcome [5] | outcome [6] | outcome [7] | outcome [8]
active: growth inhibition [4] 98%

Cc1nc(-c2cccc3c(NC(=O)Nc4ccc5nccc(N6CCN(C)CC6)c5c4)cccc23)no1
active: growth inhibition [1] 84% | growth inhibition [4] 100%
inactive: inhibition [2] -4% | inhibition [3] -2% | outcome [5] | outcome [6] | outcome [7] | outcome [8]

O=S1c2ccccc2Sc2ccccc21
active: growth inhibition [4] 99%
inactive: growth inhibition [1] -1% | inhibition [2] 48% | inhibition [3] 6% | outcome [5] | outcome [6] | outcome [7] | outcome [8]

CN(/N=C/c1ccc(Cl)cc1)c1nc(NCCc2ccc(O)cc2)nc(N2CCNCC2)n1
inactive: inhibition [2] 10% | inhibition [3] 4% | outcome [5] | outcome [6] | outcome [7] | outcome [8]
active: growth inhibition [1] 97% | growth inhibition [4] 101%

Cn1nccc1C(=O)NCCNCc1ccc(-c2cccc(-c3nc4ccc(F)cc4[nH]3)c2)cc1
active: growth inhibition [1] 98% | growth inhibition [4] 102%
inactive: inhibition [2] 37% | inhibition [3] -7% | outcome [5] | outcome [6] | outcome [7] | outcome [8]

O=C(NCCCCN1CCC(c2ccc3ccccc3c2)CC1)c1ccc(NC(=O)c2ccc(Cl)cc2)cc1
inactive: inhibition [2] 24% | inhibition [3] -4% | outcome [5] | outcome [6] | outcome [7] | outcome [8]
active: growth inhibition [1] 93% | growth inhibition [4] 102%

c1ccc(Oc2ccc(Nc3nncc4ccccc34)cc2)cc1
active: growth inhibition [1] 82% | growth inhibition [4] 86%
inactive: inhibition [2] 20% | inhibition [3] 1% | outcome [5] | outcome [6] | outcome [7] | outcome [8]
